The source of these data is PubChem BioAssay (EPA / NIEHS).

One may read the AC50 as the concentration at which the activity in the assay is half-maximal.

For one experiment, the target named is Adra2b (gene 24174) (UniProt P19328). The experiment can be described thus: NVS_GPCR_rmAdra2B: NovaScreen (NVS) G Protein-Coupled Receptor Assay for hybird cells Adrenergic, Alpha 2B Receptor (Adra2B) (AID 2283306). The method, boiled down:
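Compounds screened first at 25 uM in duplicate, with actives followed up in concentration-response; specific radioligand displacement from hybrid neuroglioma/blastoma cell membrane preparations measured by filter scintillation counting after 1 h, normalized to DMSO.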

For experiment [1], the target named is rat Neonicotinoid receptor (NNR), Chrna7 (gene 25302) (UniProt Q05941). As to the kind of experiment: NVS_LGIC_rNNR_BungSens: NovaScreen (NVS) Ligand-Gated Ion Channel Assay for rat Neonicotinoid receptor (NNR) (AID 2283315). The method, boiled down: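 Rat cortical membrane preparation incubated 2.5 h with tritiated or iodinated radioligand and test chemical. Bound radioactivity was filtered and counted by scintillation, and displacement was analysed against DMSO.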

Experiment [2] addresses rat Opioid Receptor, Non-selective Binding, Oprm1 (gene 25601) (UniProt P33535). The experiment can be described thus: NVS_GPCR_rOpiate_NonSelective: NovaScreen (NVS) G Protein-Coupled Receptor Assay for rat Opioid Receptor, Non-selective Binding (AID 2283318). The method, boiled down: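 Filter-based radioligand displacement using rat forebrain membrane preparations, measured 1.5 h post-dosing. Single-concentration duplicate screen at 25 uM, follow-up in concentration series; activity taken as signal loss relative to DMSO.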

For experiment [3], the target named is Sodium channel protein type 1 subunit alpha (Rattus norvegicus) (UniProt P04774). As to the kind of experiment: NVS_IC_rNaCh_site2: NovaScreen (NVS) Ion Channel Assay for rat Sodium Channel, Site 2 (NaCh) (AID 2283322).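 Also: hit means loss of radioligand binding signal relative to DMSO so AC50 marks displacement.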 The method, boiled down: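 Initial duplicate single-point testing at 25 uM, followed by concentration-response runs for actives. Binding of radioligand to rat forebrain membranes quantified after 1 h via filter-based radiodetection.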

Experiment [4] has as its target human Serotonin, 5-Hydroxytryptamine Receptor 3 (5HT3), HTR3A (gene 3359) (UniProt P46098). As to the kind of experiment: NVS_LGIC_h5HT3: NovaScreen (NVS) Ligand-Gated Ion Channel Assay for human Serotonin, 5-Hydroxytryptamine Receptor 3 (5HT3) (AID 2283325). The method, boiled down: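 Initially tested at 25 uM in duplicate, then up to 50 uM in concentration-response for actives, compounds competed with a radioligand for HEK293-derived human 5-HT3 receptor. Bound counts were measured by filtration and scintillation at 1 h; loss of signal versus DMSO.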

Experiment [5] concerns the target rat Neurokinin-1 Receptor (NK1), Tacr1 (gene 24807) (UniProt P14600). As to the kind of experiment: NVS_GPCR_rNK1: NovaScreen (NVS) G Protein-Coupled Receptor Assay for rat Neurokinin-1 Receptor (NK1) (AID 2283309). The method, boiled down:
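Competitive radioligand binding to NK1 in rat submaxillary membranes, 1 h incubation, filtration and scintillation read-out. Compounds first screened at 25 uM in duplicate, then concentration-response for actives; signal loss relative to DMSO.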

In experiment [6] the target is rat Neurokinin-3 Receptor (NK3), Tacr3 (gene 24808) (UniProt P16177). As to the kind of experiment: NVS_GPCR_rNK3: NovaScreen (NVS) G Protein-Coupled Receptor Assay for rat Neurokinin-3 Receptor (NK3) (AID 2283310). The gist of the method:
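Filter-based radioligand displacement on rat cortex membrane preparations, read by scintillation 2 h post-dose. Chemicals first tested in duplicate at 25 uM; actives followed up in concentration series with a 50 uM maximum.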

Experiment [7] in a line: NVS_IC_rCaDHPRCh_L: NovaScreen (NVS) Ion Channel Assay for rat Calcium Channel, Type L, Dihydropyridine Site (CaDHPRCh_L) (AID 2283320). The method, boiled down: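 Rat cortex membrane preparation; dihydropyridine-site radioligand displacement read 1 h post-dose by filtration and scintillation. Primary single-point screen 25 uM in duplicate, then concentration series to 50 uM maximum; DMSO as negative control.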

The target in experiment [8] is rat Thyrotropin Releasing Hormone Receptor (TRH), Trhr (gene 25570) (UniProt Q01717). As to the kind of experiment: NVS_GPCR_rTRH: NovaScreen (NVS) G Protein-Coupled Receptor Assay for rat Thyrotropin Releasing Hormone Receptor (TRH) (AID 2283329).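 Also: hit means lower bound tracer signal versus DMSO baseline.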 The gist of the method:
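Competitive radioligand binding on rat forebrain membrane preparations, with filtration and scintillation readout after 4 h. Primary testing in duplicate at 25 uM; actives confirmed in concentration-response. DMSO defined baseline.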

In experiment [9] the target is rat Opioid Receptor, Non-selective Sodium (Na+) Binding, Oprm1 (gene 25601) (UniProt P33535). The experiment can be described thus: NVS_GPCR_rOpiate_NonSelectiveNa: NovaScreen (NVS) G Protein-Coupled Receptor Assay for rat Opioid Receptor, Non-selective Sodium (Na+) Binding (AID 2283311). The gist of the method: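 Filtration radioligand binding on rat forebrain membrane preparations, read 1.5 h after dosing. Single-concentration 25 µM primary screen in duplicate, followed by singleton concentration series to 50 µM max for actives; DMSO baseline.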

In experiment [10] the target is Metabotropic glutamate receptor 1 (Rattus norvegicus) (UniProt P23385). As to the kind of experiment: NVS_GPCR_rmMGluR1: NovaScreen (NVS) G Protein-Coupled Receptor Assay for rat Glutamate Metabotropic Receptor 1 (MGluR1) (AID 2283305). The method, boiled down:
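Binding to native receptor from rat cerebellum extract, measured as displacement of a radioligand (scintillation counting, filter separation) after 1 hour. Compounds tested at 25 uM in duplicate, then titrated to a 50 uM maximum.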

Experiment [11] deals with rat Somatostatin Receptor (SST), Sstr1 (gene 25033) (UniProt P28646). The experiment can be described thus: NVS_GPCR_rSST: NovaScreen (NVS) G Protein-Coupled Receptor Assay for rat Somatostatin Receptor (SST) (AID 2283314). The gist of the method:
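Single-concentration duplicate screen (25 uM), then concentration-response up to 50 uM for chemicals passing a threshold such as 30% inhibition. Membranes came from rat forebrain. Binding was measured 1 h post-dose by filter radiodetection and scintillation, relative to DMSO.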

Experiment [12] has as its target rat Glutamate, AMPA Site (AMPA), Gria1 (gene 50592) (UniProt P19490). As to the kind of experiment: NVS_LGIC_rAMPA: NovaScreen (NVS) Ligand-Gated Ion Channel Assay for rat Glutamate, AMPA Site (AMPA) (AID 2283324). The gist of the method: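 Screening at 25 uM in duplicate preceded concentration series reaching 50 uM for qualifying compounds. Radioligand displacement on rat forebrain membranes, 1 h, filter-based scintillation readout; reduced binding relative to DMSO.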

Experiment [13] has as its target rat Vasopressin 1 Receptor (V1), Avpr1a (gene 25107) (UniProt P30560). The experiment can be described thus: NVS_GPCR_rV1: NovaScreen (NVS) G Protein-Coupled Receptor Assay for rat Vasopressin 1 Receptor (V1) (AID 2283316). The method, boiled down:
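Concentration-response up to 50 uM for chemicals passing a threshold such as 30% inhibition in an initial duplicate 25 uM screen. Displacement of radioligand from rat liver membranes measured after 1.5 h by filtration and scintillation.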

For experiment [14], the target named is rat Gamma-Aminobutyric Acid Type A Receptor, Non-Selective (GABAR-NonSelective), Gabra1 (gene 29705) (UniProt P62813). As to the kind of experiment: NVS_LGIC_rGABAR_NonSelective: NovaScreen (NVS) Ligand-Gated Ion Channel Assay for rat Gamma-Aminobutyric Acid Type A Receptor, Non-Selective (GABAR-NonSelective) (AID 2283326). The gist of the method: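 Compounds were first screened in duplicate at 25 uM, with actives run as singleton concentration series (max 50 uM). Binding of a radioligand to rat whole-brain GABA-A preparation was measured by filtration and scintillation counting after 1 h, DMSO baseline.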

Experiment [15] addresses rat Glutamate Metabotropic Receptor 5 (MGluR5), Grm5 (gene 24418) (UniProt P31424). The experiment can be described thus: NVS_GPCR_rmMGluR5: NovaScreen (NVS) G Protein-Coupled Receptor Assay for rat Glutamate Metabotropic Receptor 5 (MGluR5) (AID 2283307). The method, boiled down:
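Compounds first screened in duplicate at 25 uM, then in concentration series up to 50 uM if over threshold. Radioligand displacement on rat whole-brain membranes, filtration and scintillation counting after 1.5 h; binding loss relative to DMSO.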

Experiment [16] has as its target rat Glutamate, NMDA Agonist Site (GluNMDA), Grin1 (gene 24408) (UniProt P35439). As to the kind of experiment: NVS_LGIC_rGluNMDA_Agonist: NovaScreen (NVS) Ligand-Gated Ion Channel Assay for rat Glutamate, NMDA Agonist Site (GluNMDA) (AID 2283327). The method, boiled down: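 Radioligand displacement at the agonist site on rat forebrain membrane preparations, read by filter scintillation after 1 h. Chemicals were first run at 25 uM in duplicate; those passing threshold were titrated to a 50 uM maximum.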

Results filed as inconclusive are left out. Activity calls are given as the source filed them. The calls were made as follows: active = hit-call score of the fitted dose curve at least 0.9, where 1 is the maximum; inconclusive = response in the unintended direction; inactive = score below 0.9.

Sequence of rat Opioid Receptor, Non-selective Binding, Oprm1 (gene 25601) (P33535 whole entry, looked up): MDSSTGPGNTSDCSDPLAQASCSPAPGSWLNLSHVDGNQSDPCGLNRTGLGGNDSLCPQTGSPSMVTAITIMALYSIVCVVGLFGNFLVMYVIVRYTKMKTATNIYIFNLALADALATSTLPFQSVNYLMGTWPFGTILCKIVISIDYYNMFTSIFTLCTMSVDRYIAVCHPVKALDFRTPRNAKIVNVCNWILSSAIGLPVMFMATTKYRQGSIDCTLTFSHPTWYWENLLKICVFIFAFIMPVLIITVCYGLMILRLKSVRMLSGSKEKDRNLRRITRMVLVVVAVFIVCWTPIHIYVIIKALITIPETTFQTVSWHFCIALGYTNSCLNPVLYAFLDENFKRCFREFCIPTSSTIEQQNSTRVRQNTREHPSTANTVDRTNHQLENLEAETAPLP
Sequence of rat Opioid Receptor, Non-selective Sodium (Na+) Binding, Oprm1 (gene 25601) (P33535 whole entry, looked up): as above
Sequence of rat Neurokinin-1 Receptor (NK1), Tacr1 (gene 24807) (P14600 whole entry, looked up): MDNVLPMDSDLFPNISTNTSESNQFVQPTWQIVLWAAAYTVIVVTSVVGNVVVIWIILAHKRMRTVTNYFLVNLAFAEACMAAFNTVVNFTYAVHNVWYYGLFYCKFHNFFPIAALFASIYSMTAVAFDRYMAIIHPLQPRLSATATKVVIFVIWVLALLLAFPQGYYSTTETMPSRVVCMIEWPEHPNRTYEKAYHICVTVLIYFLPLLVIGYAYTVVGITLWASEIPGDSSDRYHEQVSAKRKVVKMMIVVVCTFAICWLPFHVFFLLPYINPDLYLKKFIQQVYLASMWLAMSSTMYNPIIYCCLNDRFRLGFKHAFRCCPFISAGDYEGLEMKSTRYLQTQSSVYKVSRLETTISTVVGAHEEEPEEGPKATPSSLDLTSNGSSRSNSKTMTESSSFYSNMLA
Sequence of rat Thyrotropin Releasing Hormone Receptor (TRH), Trhr (gene 25570) (Q01717 whole entry, looked up): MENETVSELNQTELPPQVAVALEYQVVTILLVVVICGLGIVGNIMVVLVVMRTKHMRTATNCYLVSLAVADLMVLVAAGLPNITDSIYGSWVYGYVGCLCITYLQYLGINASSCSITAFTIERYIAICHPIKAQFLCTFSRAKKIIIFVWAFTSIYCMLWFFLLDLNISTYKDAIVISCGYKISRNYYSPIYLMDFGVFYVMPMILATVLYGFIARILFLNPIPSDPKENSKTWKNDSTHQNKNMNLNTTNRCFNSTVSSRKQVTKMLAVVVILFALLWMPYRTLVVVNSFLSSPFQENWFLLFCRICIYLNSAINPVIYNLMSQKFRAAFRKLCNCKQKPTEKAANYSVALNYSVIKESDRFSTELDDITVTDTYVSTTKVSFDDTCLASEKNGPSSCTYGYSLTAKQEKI
Sequence of rat Neonicotinoid receptor (NNR), Chrna7 (gene 25302) (Q05941 whole entry, looked up): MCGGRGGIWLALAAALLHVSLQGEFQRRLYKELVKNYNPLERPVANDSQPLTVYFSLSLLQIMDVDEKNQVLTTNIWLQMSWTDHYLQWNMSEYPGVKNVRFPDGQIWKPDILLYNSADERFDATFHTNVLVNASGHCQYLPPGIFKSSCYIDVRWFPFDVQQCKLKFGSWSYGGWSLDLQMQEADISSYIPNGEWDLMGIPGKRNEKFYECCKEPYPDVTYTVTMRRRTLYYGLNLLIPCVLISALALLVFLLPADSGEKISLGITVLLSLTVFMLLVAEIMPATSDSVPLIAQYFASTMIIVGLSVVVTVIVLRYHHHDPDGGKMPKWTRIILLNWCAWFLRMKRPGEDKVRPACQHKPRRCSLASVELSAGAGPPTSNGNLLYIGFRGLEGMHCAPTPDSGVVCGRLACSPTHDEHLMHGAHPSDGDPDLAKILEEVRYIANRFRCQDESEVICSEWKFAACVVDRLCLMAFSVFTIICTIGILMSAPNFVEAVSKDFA
Sequence of rat Neurokinin-3 Receptor (NK3), Tacr3 (gene 24808) (P16177 whole entry, looked up): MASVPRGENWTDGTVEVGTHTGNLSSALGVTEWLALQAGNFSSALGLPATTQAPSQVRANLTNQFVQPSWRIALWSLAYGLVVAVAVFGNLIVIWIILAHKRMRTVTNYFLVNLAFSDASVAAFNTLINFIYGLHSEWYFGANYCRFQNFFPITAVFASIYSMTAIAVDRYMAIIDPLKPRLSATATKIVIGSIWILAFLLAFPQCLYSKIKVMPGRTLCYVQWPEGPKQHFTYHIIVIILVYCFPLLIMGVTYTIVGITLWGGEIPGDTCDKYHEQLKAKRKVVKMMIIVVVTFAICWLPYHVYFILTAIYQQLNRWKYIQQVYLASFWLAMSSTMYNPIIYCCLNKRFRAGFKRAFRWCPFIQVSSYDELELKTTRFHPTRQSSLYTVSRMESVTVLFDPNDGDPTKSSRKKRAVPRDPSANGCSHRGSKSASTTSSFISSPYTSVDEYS
Sequence of Adra2b (gene 24174) (P19328 whole entry, looked up): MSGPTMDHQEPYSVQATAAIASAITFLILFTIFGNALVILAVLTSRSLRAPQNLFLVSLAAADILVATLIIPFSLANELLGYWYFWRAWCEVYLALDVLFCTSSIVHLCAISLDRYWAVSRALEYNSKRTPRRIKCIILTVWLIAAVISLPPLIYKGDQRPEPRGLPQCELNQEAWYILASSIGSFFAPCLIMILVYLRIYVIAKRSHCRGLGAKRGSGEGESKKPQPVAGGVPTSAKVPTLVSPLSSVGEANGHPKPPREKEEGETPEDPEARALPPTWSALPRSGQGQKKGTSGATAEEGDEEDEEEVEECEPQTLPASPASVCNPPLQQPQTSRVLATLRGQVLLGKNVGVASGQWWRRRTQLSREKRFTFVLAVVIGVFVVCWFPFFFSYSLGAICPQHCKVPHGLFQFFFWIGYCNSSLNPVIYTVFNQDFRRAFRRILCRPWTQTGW
Sequence of human Serotonin, 5-Hydroxytryptamine Receptor 3 (5HT3), HTR3A (gene 3359) (P46098 whole entry, looked up): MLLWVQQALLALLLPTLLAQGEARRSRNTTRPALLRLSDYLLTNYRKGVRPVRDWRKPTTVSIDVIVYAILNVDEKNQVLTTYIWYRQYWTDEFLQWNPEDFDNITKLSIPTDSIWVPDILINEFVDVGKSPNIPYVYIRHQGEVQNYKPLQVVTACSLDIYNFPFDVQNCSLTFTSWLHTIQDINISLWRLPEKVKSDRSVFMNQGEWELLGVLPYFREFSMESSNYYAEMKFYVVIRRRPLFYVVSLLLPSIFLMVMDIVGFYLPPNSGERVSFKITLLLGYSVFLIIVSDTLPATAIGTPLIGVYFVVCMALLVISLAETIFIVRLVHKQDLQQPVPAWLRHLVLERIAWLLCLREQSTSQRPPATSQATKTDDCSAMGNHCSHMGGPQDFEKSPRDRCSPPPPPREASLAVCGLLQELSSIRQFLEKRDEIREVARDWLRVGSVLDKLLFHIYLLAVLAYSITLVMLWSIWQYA
Sequence of rat Gamma-Aminobutyric Acid Type A Receptor, Non-Selective (GABAR-NonSelective), Gabra1 (gene 29705) (P62813 whole entry, looked up): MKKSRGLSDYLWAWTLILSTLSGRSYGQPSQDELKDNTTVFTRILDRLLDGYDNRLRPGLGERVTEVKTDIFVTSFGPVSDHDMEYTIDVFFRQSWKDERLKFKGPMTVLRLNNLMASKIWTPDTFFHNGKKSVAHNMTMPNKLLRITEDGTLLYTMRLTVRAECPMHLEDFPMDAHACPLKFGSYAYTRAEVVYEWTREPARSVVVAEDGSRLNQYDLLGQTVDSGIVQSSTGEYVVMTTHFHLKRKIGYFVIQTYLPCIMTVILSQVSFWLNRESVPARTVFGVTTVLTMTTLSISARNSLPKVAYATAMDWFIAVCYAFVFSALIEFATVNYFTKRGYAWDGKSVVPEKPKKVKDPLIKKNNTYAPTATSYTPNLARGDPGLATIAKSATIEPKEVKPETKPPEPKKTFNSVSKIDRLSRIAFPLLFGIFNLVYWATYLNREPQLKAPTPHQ
Sequence of Metabotropic glutamate receptor 1 (Rattus norvegicus) (P23385 whole entry, looked up): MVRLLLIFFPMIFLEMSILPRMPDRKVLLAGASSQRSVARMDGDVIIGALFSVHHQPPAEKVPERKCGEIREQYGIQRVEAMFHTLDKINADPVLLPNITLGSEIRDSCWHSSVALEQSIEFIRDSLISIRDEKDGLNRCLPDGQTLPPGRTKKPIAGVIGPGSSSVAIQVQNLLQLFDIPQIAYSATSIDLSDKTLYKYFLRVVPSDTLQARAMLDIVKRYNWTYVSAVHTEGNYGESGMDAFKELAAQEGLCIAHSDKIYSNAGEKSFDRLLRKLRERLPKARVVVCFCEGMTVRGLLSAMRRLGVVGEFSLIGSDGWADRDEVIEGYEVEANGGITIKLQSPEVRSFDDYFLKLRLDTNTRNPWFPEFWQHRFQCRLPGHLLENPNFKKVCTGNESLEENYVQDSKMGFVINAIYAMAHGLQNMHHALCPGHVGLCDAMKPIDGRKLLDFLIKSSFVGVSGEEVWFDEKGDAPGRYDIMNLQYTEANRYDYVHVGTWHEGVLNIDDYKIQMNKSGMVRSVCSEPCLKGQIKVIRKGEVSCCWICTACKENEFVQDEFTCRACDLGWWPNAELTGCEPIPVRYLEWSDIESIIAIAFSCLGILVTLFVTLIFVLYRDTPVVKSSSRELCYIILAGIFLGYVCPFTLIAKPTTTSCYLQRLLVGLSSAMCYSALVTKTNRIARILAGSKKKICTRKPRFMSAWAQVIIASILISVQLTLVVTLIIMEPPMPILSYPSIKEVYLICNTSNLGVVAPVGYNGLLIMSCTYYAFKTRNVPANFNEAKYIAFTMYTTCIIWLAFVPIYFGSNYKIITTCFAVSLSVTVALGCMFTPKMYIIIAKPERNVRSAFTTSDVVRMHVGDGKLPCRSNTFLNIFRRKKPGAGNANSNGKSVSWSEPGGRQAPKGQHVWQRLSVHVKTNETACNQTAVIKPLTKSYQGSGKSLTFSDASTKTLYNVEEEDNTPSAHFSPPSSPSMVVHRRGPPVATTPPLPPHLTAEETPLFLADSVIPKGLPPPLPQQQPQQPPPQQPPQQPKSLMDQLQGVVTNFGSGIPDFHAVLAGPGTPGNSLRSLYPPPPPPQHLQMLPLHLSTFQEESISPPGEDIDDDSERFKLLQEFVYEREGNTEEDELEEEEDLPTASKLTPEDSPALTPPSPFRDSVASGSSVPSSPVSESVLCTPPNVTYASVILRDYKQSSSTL

On to `Clc1cc(Cl)c2c(c1)N=C1CCCCCN1C2`, for which the AC50 with Adra2b (gene 24174) was 5.33 µM (active); in experiment [1] it was 5.61 µM (active); in experiment [2], 7.31 µM (active); in experiment [3] it was 6.64 µM (active); in experiment [4], 12.5 µM (active).

Turning to `O=C1c2ccccc2C(=O)N1CCc1noc(-c2ccc(CN3CCCCCC3)s2)n1`, the AC50 with Adra2b (gene 24174) was 3.3 µM (active); in experiment [5], 12 µM (active); in experiment [2] it was 21.1 µM (active); in experiment [7] it was 6.2 µM (active); in experiment [3], 13.4 µM (active). Also, the call in experiment [6], in experiment [1] and in experiment [8] was inactive.

Take `COc1cccc([C@H](O)C2CCN(CCc3ccc(F)cc3)CC2)c1OC`: the AC50 with Adra2b (gene 24174) was 1.85 µM (active); in experiment [9], 15.7 µM (active); in experiment [2] it was 6.91 µM (active); in experiment [7] it was 25 µM (active); in experiment [3], 3.64 µM (active). Further, the call in experiment [4] was inactive.

For `O=c1[nH]sc2ccccc12`, the AC50 in experiment [10] is 35.9 µM (active); with Adra2b (gene 24174), 37.4 µM (active); in experiment [2], 19.6 µM (active). Further, the compound was called inactive in experiment [11] and in experiment [12].

In the case of `COc1ccc2cc(S(=O)(=O)N[C@H](CC(=O)N[C@H](Cc3ccc(CN4[C@H](C)CCC[C@@H]4C)cc3)C(=O)N(C)C(C)C)c3ccc4c(c3)OCO4)ccc2c1`, the AC50 with Adra2b (gene 24174) is 11.1 µM (active); in [5], 11.4 µM (active); in [6], 8.07 µM (active); in experiment [9], 4.72 µM (active); in experiment [11] it was 5.07 µM (active); in [2], 17.7 µM (active). The AC50 in [7] was 21.5 µM (active); in experiment [3] it was 5.03 µM (active); in experiment [14], 11.2 µM (active). The compound was classed as inactive in experiment [1] and in experiment [13].

For `CCN(Cc1cccnc1)C(=O)c1cccc(Cl)c1[C@]1(C)C(=O)N(Cc2ccc(OC)cc2OC)c2ccc(Cl)cc21`, the AC50 is 4.68 µM (active) with Adra2b (gene 24174); 23.6 µM (active) in [5]; 9.75 µM (active) in [6]; 13.9 µM (active) in [9]; 29 µM (active) in [13]; 5.25 µM (active) in experiment [2]. Besides, the figures for the AC50 in experiment [7], in [3] and in experiment [14] were 5.48 µM (active), 17.5 µM (active) and 16.8 µM (active), respectively.

Turning to `O=CCCCC=O`, the result in experiment [15] was inactive.

Consider `COc1cc(C(=O)NC2CCN(C)CC2)ccc1Nc1ncc2c(n1)N(C1CCCC1)CC(F)(F)C(=O)N2C`, for which the AC50 with Adra2b (gene 24174) was 18.8 µM (active); in experiment [5] it was 13.9 µM (active); in experiment [3], 2.03 µM (active); in [16], 11.5 µM (active). Further, the result in experiment [9], in experiment [1] and in [8] was inactive.

As to `Cc1cc(F)ccc1-c1cc(N2CC[C@@H](O)[C@H]2CO)ncc1N(C)C(=O)C(C)(C)c1cc(C(F)(F)F)cc(C(F)(F)F)c1`, the AC50 in experiment [10] was 8.39 µM (active); in [5], 0.274 µM (active); in experiment [3] it was 5.99 µM (active). For the same compound, the compound was called inactive in experiment [9] and in [8].
